Reference: PubChem BioAssay AID1159580 (chemical genetic matrix, 2015)
About 2,000 (36%) of roughly 5,500 compounds were called active. Inconclusive results (about 18%) are left out. Cut-off read from the data, not from the text of the source: active = normalized growth mostly below about 0.91 (no sharp cut-off); inconclusive = no clear call, values can overlap the other calls; inactive = mostly above about 0.92. The list shows a part of the results.

Assay: chemical genetic growth profiling, strain panel (AID 1159580);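 note: tested at 20 µM; growth read once vehicle control cultures reached saturation at 30 °C; 1 = growth at the plate median or of vehicle wells; lower values mean less growth of the strain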
Settings: growth OD
[1] = S. cerevisiae deletion strains, locus YAL013W, strain DEP1, active compounds read low
[2] = S. cerevisiae deletion strains, locus YBR229C, strain ROT2, active compounds read low
[3] = S. cerevisiae deletion strains, locus YDL101C, strain DUN1, active compounds read low
[4] = S. cerevisiae deletion strains, locus YDR150W, strain NUM1, active compounds read low
[5] = S. cerevisiae deletion strains, locus YEL061C, strain CIN8, active compounds read low
[6] = S. cerevisiae deletion strains, locus YGR078C, strain PAC10, active compounds read low
[7] = S. cerevisiae deletion strains, locus YHR030C, strain SLT2, active compounds read low
[8] = S. cerevisiae deletion strains, locus YHR087W, strain rtc3, active compounds read low
[9] = S. cerevisiae deletion strains, locus YJR043C, strain POL32, active compounds read low
[10] = S. cerevisiae deletion strains, locus YJR075W, strain HOC1, active compounds read low
[11] = S. cerevisiae deletion strains, locus YKL190W, strain CNB1, active compounds read low
[12] = S. cerevisiae deletion strains, locus YLR039C, strain RIC1, active compounds read low
[13] = S. cerevisiae deletion strains, locus YLR058C, strain SHM2 (second series), active compounds read low
[14] = S. cerevisiae deletion strains, locus YLR085C, strain ARP6, active compounds read low
[15] = S. cerevisiae deletion strains, locus YLR262C, strain YPT6, active compounds read low
[16] = S. cerevisiae deletion strains, locus YML094W, strain GIM5, active compounds read low
[17] = S. cerevisiae deletion strains, locus YMR219W, strain ESC1, active compounds read low
[18] = S. cerevisiae deletion strains, locus YMR263W, strain SAP30, active compounds read low
[19] = S. cerevisiae deletion strains, locus YNL153C, strain GIM3, active compounds read low
[20] = S. cerevisiae deletion strains, locus YNL298W, strain CLA4 (second series), active compounds read low
[21] = S. cerevisiae deletion strains, locus YNL322C, strain KRE1, active compounds read low
[22] = S. cerevisiae deletion strains, locus YNR030W, strain Alg12, active compounds read low
[23] = S. cerevisiae deletion strains, locus YPL055C, strain LGE1, active compounds read low
[24] = S. cerevisiae deletion strains, locus YPL241C, strain CIN2, active compounds read low
[25] = S. cerevisiae deletion strains, locus YPR135W, strain CTF4, active compounds read low
[26] = S. cerevisiae strains, strain wild type, active compounds read low
[27] = S. cerevisiae deletion strains, locus YAR019C, strain CDC15, active compounds read low
[28] = S. cerevisiae deletion strains, locus YBL105C, strain PKC1, active compounds read low
[29] = S. cerevisiae deletion strains, locus YBR135W, strain CKS1, active compounds read low
[30] = S. cerevisiae deletion strains, locus YBR136W, strain MEC1, active compounds read low
[31] = S. cerevisiae deletion strains, locus YBR160W, strain CDC28, active compounds read low
[32] = S. cerevisiae deletion strains, locus YDL017W, strain CDC7, active compounds read low
[33] = S. cerevisiae deletion strains, locus YDL028C, strain MPS1, active compounds read low
[34] = S. cerevisiae deletion strains, locus YDL108W, strain KIN28, active compounds read low
[35] = S. cerevisiae deletion strains, locus YDL132W, strain cdc53, active compounds read low
[36] = S. cerevisiae deletion strains, locus YDL214C, strain PRR2, active compounds read low
[37] = S. cerevisiae deletion strains, locus YDR052C, strain DBF4, active compounds read low
[38] = S. cerevisiae deletion strains, locus YDR054C, strain cdc34, active compounds read low
[39] = S. cerevisiae deletion strains, locus YDR226W, strain ADK1, active compounds read low
[40] = S. cerevisiae deletion strains, locus YDR477W, strain SNF1, active compounds read low
[41] = S. cerevisiae deletion strains, locus YER123W, strain YCK3, active compounds read low
[42] = S. cerevisiae deletion strains, locus YER133W, strain GLC7, active compounds read low
[43] = S. cerevisiae deletion strains, locus YFL009W, strain cdc4, active compounds read low
[44] = S. cerevisiae deletion strains, locus YFL029C, strain CAK1, active compounds read low
[45] = S. cerevisiae deletion strains, locus YFR003C, strain YPI1, active compounds read low
[46] = S. cerevisiae deletion strains, locus YFR019W, strain FAB1, active compounds read low
[47] = S. cerevisiae deletion strains, locus YFR028C, strain CDC14, active compounds read low
[48] = S. cerevisiae deletion strains, locus YGR040W, strain KSS1, active compounds read low
[49] = S. cerevisiae deletion strains, locus YGR052W, strain FMP48, active compounds read low
[50] = S. cerevisiae deletion strains, locus YGR092W, strain DBF2, active compounds read low
[51] = S. cerevisiae deletion strains, locus YHR079C, strain IRE1, active compounds read low
[52] = S. cerevisiae deletion strains, locus YHR082C, strain KSP1, active compounds read low
[53] = S. cerevisiae deletion strains, locus YHR205W, strain SCH9, active compounds read low
[54] = S. cerevisiae deletion strains, locus YIL147C, strain SLN1, active compounds read low
[55] = S. cerevisiae deletion strains, locus YJL095W, strain BCK1, active compounds read low
[56] = S. cerevisiae deletion strains, locus YJL128C, strain PBS2, active compounds read low
[57] = S. cerevisiae deletion strains, locus YJL157C, strain FAR1, active compounds read low
[58] = S. cerevisiae deletion strains, locus YJR016C, strain ILV3, active compounds read low
[59] = S. cerevisiae deletion strains, locus YJR066W, strain TOR1 (second series), active compounds read low
[60] = S. cerevisiae deletion strains, locus YJR066W, strain TOR1, active compounds read low
[61] = S. cerevisiae deletion strains, locus YKL048C, strain ELM1, active compounds read low
[62] = S. cerevisiae deletion strains, locus YKL067W, strain YNK1, active compounds read low
[63] = S. cerevisiae deletion strains, locus YKL101W, strain HSL1, active compounds read low
[64] = S. cerevisiae deletion strains, locus YKL193C, strain SDS22, active compounds read low
[65] = S. cerevisiae deletion strains, locus YKL203C, strain TOR2, active compounds read low
[66] = S. cerevisiae deletion strains, locus YLR113W, strain HOG1, active compounds read low
[67] = S. cerevisiae deletion strains, locus YLR133W, strain CKI1, active compounds read low
[68] = S. cerevisiae deletion strains, locus YLR403W, strain SFP1, active compounds read low
[69] = S. cerevisiae deletion strains, locus YML070W, strain DAK1, active compounds read low
[70] = S. cerevisiae deletion strains, locus YMR001C, strain CDC5, active compounds read low
[71] = S. cerevisiae deletion strains, locus YMR205C, strain PFK2 (second series), active compounds read low
[72] = S. cerevisiae deletion strains, locus YMR277W, strain FCP1, active compounds read low
[73] = S. cerevisiae deletion strains, locus YNL006W, strain LST8, active compounds read low
[74] = S. cerevisiae deletion strains, locus YNL020C, strain ARK1, active compounds read low
[75] = S. cerevisiae deletion strains, locus YNL161W, strain CBK1, active compounds read low
[76] = S. cerevisiae deletion strains, locus YNL183C, strain NPR1, active compounds read low
[77] = S. cerevisiae deletion strains, locus YNL207W, strain RIO2, active compounds read low
[78] = S. cerevisiae deletion strains, locus YNL222W, strain SSU72, active compounds read low
[79] = S. cerevisiae deletion strains, locus YNL307C, strain MCK1 (second series), active compounds read low
[80] = S. cerevisiae deletion strains, locus YOL078W, strain AVO1, active compounds read low
[81] = S. cerevisiae deletion strains, locus YOL136C, strain PFK27, active compounds read low
[82] = S. cerevisiae deletion strains, locus YOR061W, strain CKA2, active compounds read low
[83] = S. cerevisiae deletion strains, locus YOR119C, strain RIO1, active compounds read low
[84] = S. cerevisiae deletion strains, locus YOR231W, strain MKK1, active compounds read low
[85] = S. cerevisiae deletion strains, locus YOR329C, strain SCD5, active compounds read low
[86] = S. cerevisiae deletion strains, locus YPL031C, strain PHO85, active compounds read low
[87] = S. cerevisiae deletion strains, locus YPL153C, strain RAD53, active compounds read low
[88] = S. cerevisiae deletion strains, locus YPL204W, strain HRR25, active compounds read low
[89] = S. cerevisiae deletion strains, locus YPL209C, strain IPL1, active compounds read low
[90] = S. cerevisiae deletion strains, locus YPL256C, strain CLN2, active compounds read low
[91] = S. cerevisiae deletion strains, locus YPR025C, strain CCL1, active compounds read low
[92] = S. cerevisiae deletion strains, locus YPR106W, strain ISR1, active compounds read low
[93] = S. cerevisiae deletion strains, locus YPR111W, strain DBF20, active compounds read low
[94] = S. cerevisiae deletion strains, strain NNK1, active compounds read low
[95] = S. cerevisiae deletion strains, strain TSCII, active compounds read low

Measured: normalized growth

FC(F)(F)c1ccc(-c2nc(-c3ccc4c(c3)OCCCO4)cs2)cc1
inactive: [1] 1.03 | [2] 1.01 | S. cerevisiae deletion strains, locus YCL061C, strain MRC1, active compounds read low 0.99 | [3] 0.965 | S. cerevisiae deletion strains, locus YDL134C, strain PPH21, active compounds read low 1 | [4] 1.01 | [5] 1.01 | [6] 1.01 | S. cerevisiae deletion strains, locus YGR229C, strain SMI1, active compounds read low 1.01 | [7] 1.05 | [8] 1.03 | [9] 0.997 | [10] 1.02 | [11] 1.01 | [12] 1.07 | [13] 0.998 | [14] 1.1 | [15] 1.02 | [16] 1.04 | [17] 1.01 | [18] 0.988 | S. cerevisiae deletion strains, locus YMR307W, strain GAS1, active compounds read low 0.987 | [19] 0.992 | [20] 1.02 | [21] 1.01 | [22] 1.01 | [23] 1.06 | [24] 1.03 | [25] 1.27 | [26] 1.01

CC(=O)c1csc(-c2ccc(C(F)(F)F)cc2)n1
inactive: [1] 0.947 | [2] 0.965 | [3] 0.977 | [4] 0.977 | [5] 0.967 | [6] 0.949 | [7] 0.761 | [8] 0.964 | [9] 0.988 | [10] 0.928 | [11] 0.994 | [12] 0.882 | [13] 0.955 | [15] 0.943 | [16] 0.898 | [17] 0.977 | [18] 0.979 | S. cerevisiae deletion strains, locus YNL128W, strain TEP1, active compounds read low 0.99 | [19] 0.954 | [20] 0.911 | [21] 0.971 | [22] 0.943 | [23] 0.892 | [25] 0.658 | [26] 0.997
active: [14] 0.762 | [24] 0.841

O=C(NNC(=O)c1csc(-c2cccs2)n1)c1ccc(C(F)(F)F)cc1
inactive: [27] 0.972 | [28] 0.967 | [29] 0.955 | [30] 0.979 | [31] 0.965 | [32] 0.961 | [33] 0.958 | [34] 0.972 | [35] 0.946 | [37] 0.964 | [38] 0.961 | [39] 0.967 | [41] 0.75 | [42] 0.863 | [43] 0.967 | [44] 0.959 | [45] 0.964 | [46] 0.99 | [47] 0.949 | [48] 0.832 | [49] 0.779 | [52] 0.838 | [53] 0.695 | [54] 0.973 | [56] 0.948 | [58] 0.969 | [60] 0.486 | [61] 0.91 | [64] 0.963 | [65] 0.913 | [68] 0.884 | [69] 0.887 | [70] 0.949 | [72] 0.957 | [73] 0.96 | [75] 0.959 | [77] 0.955 | [78] 0.963 | [80] 0.966 | [81] 0.805 | [82] 0.821 | [83] 0.877 | [85] 0.959 | [88] 0.723 | [89] 0.964 | [91] 0.954 | [92] 0.959 | [93] 0.974 | [94] 0.974 | [95] 0.943
active: [3] 0.901 | [36] 0.657 | [40] 0.572 | [50] 0.154 | [7] 0.198 | [51] 0.181 | [55] 0.345 | [57] 0.612 | [59] 0.14 | [62] 0.713 | [63] 0.59 | [66] 0.677 | [67] 0.592 | [71] 0.666 | [74] 0.492 | [76] 0.5 | [79] 0.286 | [84] 0.29 | [86] 0.512 | [87] 0.57 | [90] 0.558

O=C(NCc1cccs1)c1csc(Cc2c(Cl)cccc2Cl)n1
inactive: [27] 0.986 | [28] 0.969 | [29] 0.972 | [30] 0.995 | [31] 0.979 | [32] 0.987 | [33] 0.969 | [3] 0.981 | [34] 0.987 | [35] 0.978 | [36] 0.992 | [37] 0.996 | [38] 0.971 | [39] 0.971 | [40] 0.978 | [41] 0.985 | [42] 0.996 | [43] 0.957 | [44] 0.98 | [45] 0.991 | [46] 0.988 | [47] 0.982 | [48] 0.994 | [49] 1.06 | [50] 0.95 | [7] 0.924 | [51] 0.992 | [52] 1.02 | [53] 0.988 | [54] 0.985 | [55] 1.01 | [56] 0.937 | [57] 0.998 | [58] 0.99 | [59] 0.98 | [60] 0.956 | [61] 1 | [62] 0.996 | [63] 1 | [64] 0.99 | [65] 1.07 | [66] 0.981 | [67] 0.99 | [68] 0.994 | [69] 1 | [70] 0.986 | [71] 1.01 | [72] 0.982 | [73] 0.987 | [74] 1.01 | [75] 0.994 | [76] 1.07 | [77] 0.981 | [78] 0.983 | [79] 1.01 | [80] 0.991 | [81] 1.01 | [82] 0.992 | [83] 1.03 | [84] 0.988 | [85] 0.985 | [86] 0.988 | [87] 0.994 | [88] 1 | [89] 0.988 | [90] 0.985 | [91] 0.982 | [92] 0.968 | [93] 0.965 | [94] 0.977 | [95] 0.986
